# Measurements from PubChem BioAssay (NCI).
# Compounds without any hit were thinned out: in the full panel of roughly 83,000, 20% have a hit.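 Results are percent growth after 48 hours of single-concentration exposure. 100 means growth as in untreated cells, lower positive values show inhibition; negative values down to -100 show cell death.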 A number with no mark means an inactive call. Activity calls are given as the source filed them.
# System: SK-MEL-28 melanoma
# Experiment: NCI-60 one-dose screen, 48 h (100 = growth as untreated, 0 = no growth, -100 = all killed)
# Conditions: 10 µM unless noted
# Method: Growth inhibition of the SK-MEL-28 human tumor cell line is measured as a screen for anti-cancer activity. Cells are grown in 96 well plates and exposed to the test compound for 48 hours. Compounds are tested at a single concentration, which is 10^-5 M for most compounds. The reported endpoint is percent growth (GI% or GIPRCNT), where numbers from 0 - 100% represent growth inhibition, and numbers from -100% - 0 represent cell death. For example, a value of 40 represents 60% growth inhibition. A value of 0 means no net growth occurred over the course of the experiment. A value of -40 indicates 40% of cells at the beginning of the experiment died by the end of the experiment. A value of -100 means all cells are dead at the end of the experiment.
# NCI-60 Human Tumor Cell Lines Screen was performed using the standard one-dose NCI protocol, which is described in more detail at https://dtp.cancer.gov/discovery_development/nci-60/default.htm.
# Compounds with GIPRCNT values below 10 were considered active. Activity score was based on GIPRCNT using the following formula: […]
# Score is 0 for GIPRCNT values of 100 or above, 50 for GIPRCNT values of 0, and 100 for GIPRCNT values of -100.
row,SMILES,growth
1,O=C1c2ccccc2CCc2ccccc21,106%
2,C=C(C)[C@@H]1CC[C@]2(COC(=O)c3ccccc3C(=O)O)CC[C@]3(C)[C@H](CC[C@@H]4[C@@]5(C)CCCNC(C)(C)[C@@H]5CC[C@]43C)[C@@H]12,74.4%
3,Oc1ccccc1\C=N/N=C/C=C/c1ccccc1,111%
4,O=C(CCl)NC1c2ccccc2Oc2ccccc21,92%
5,O=C1/C(=C\c2cn(-c3nc(N4CCOCC4)nc(N4CCOCC4)n3)c3ccccc23)c2ccccc2N1c1c(Cl)cccc1Cl,77.2%
6,COc1cc2c(c3c1c(=O)c1cccc(F)c1n3C)C=CC(C)(C)O2,94.4%
7,CC#Cc1nc(Nc2cc(C)[nH]n2)c2ccccc2n1,40.5% [100 µM]
8,O=C1C(=O)c2ccccc2C(O)=C1CCCc1ccc(C2CCCC2)cc1,53.1%
9,O=C1NCCN1/N=C/c1c(Cl)nc2n1CCS2,107%
10,CC(=O)/C(=C\c1c(-c2ccccc2)[nH]c2ccccc12)S(=O)(=O)c1ccccc1,26.8%
11,COc1cc(-c2nn(-c3ccc(NC(=O)c4ccc(Cl)c(C(F)(F)F)c4)cc3)cc2-c2ccncc2)ccc1Cl,35.7%
12,COC(=O)[C@@H]1[C@H](O)[C@H](C)[C@H](O)[C@H](C)/C=C\C=C(C)C(=O)Nc2c(C)c(OC(C)=O)c3c(c2O)C(=O)C(C)=C2OCOC(=C23)C(C)=C[C@@](C)(O)[C@H](O)[C@@H](C)[C@H]1OC(C)=O,138%
13,CCOC(=O)c1c(C)oc2ncnc(Nc3ccc(NC(=O)Nc4ccc(CC)cc4)cc3)c12,105%
14,CCOC(=O)C1=C(c2ccccc2)NC(=O)NC1CN1C(=O)c2ccccc2C1=O (stereo not given),105%
15,O=C(OCC1CC2(Cl)C(Cl)=C(Cl)C1(Cl)C2(Cl)Cl)C1C(C(=O)OCC2CC3(Cl)C(Cl)=C(Cl)C2(Cl)C3(Cl)Cl)C2(Cl)C(Cl)=C(Cl)C1(Cl)C2(Cl)Cl (stereo not given),112%
16,C/C=C(/C)C(=O)OC1C=C(CO)C(=O)C(OC(=O)C(C)(O)C(C)Cl)C1C(C)C (stereo not given),-48.9% (active)
17,CCCCCCCCCCCCc1ccc([N+](CC)(CC)CC)cc1,28.9%
18,O=C(Nn1cnc2ccccc21)N1CCCC1,116%
19,O=S(=O)(O)c1ccc2c(c1)Sc1cc(S(=O)(=O)O)ccc1O2,106%
20,COc1cc(-c2nc3c(c(C)nc4c3nnn4-c3ccccc3)c(=O)o2)cc(OC)c1OC,101%

row,SMILES,growth
1,O=C(/C=C/c1cccc(O)c1)c1cccc(-n2cc(-c3ccc(Cl)cc3)[nH]c2=O)c1,-86.4% (active)
2,CCOc1ccc(N(C)c2ccc(/C=C/C3=[N+](C)c4ccccc4C3(C)C)cc2)cc1,19%
3,Cn1c2c(cc(S(=O)(=O)c3ccccc3)c1=O)CCc1c-2cnn1-c1ccc(Cl)cc1,-36.7% (active)
4,c1ccc(-c2cn3ccnc3c(-c3ccc4ncn(C5CCCCC5)c4c3)n2)cc1,82%
5,Cc1ccc(C(C)C)c(OCc2ccc(C(=O)N/N=C/c3cccc(O)c3O)cc2)c1,42.8%
6,COc1cccc(Cn2cc3c(c2)-c2oncc2CC3)c1,51.9%
7,CC(=O)Nc1nc(C)c(C(=O)N/N=C/c2cccs2)s1,95.5%
8,CCOC(=O)c1sc(NS(=O)(=O)c2ccccc2)nc1C,123%
9,CCN(CC)c1ccc2nc3ccc(N=Nc4ccc(O)cc4)cc3[n+](-c3ccccc3)c2c1,52.2%
10,COc1cc(C(=O)Nc2ccc(N(C)C)cc2)cc(OC)c1OC,81.9%
11,O=C(Nc1ccc(-n2cc(-c3ccncc3)c(-c3ccc(Cl)c(O)c3)n2)cc1)c1cc(Cl)cc(Cl)c1,29.7%
12,CC(=O)c1cc(Nc2cc(C)nc(N)n2)cc(C(C)=O)c1,111%
13,Cc1cc2cn3c4ccc(O)cc4[nH]c(=O)c3c2cc1C,-14.3% (active)
14,CCOC(=O)/C(C#N)=C(/CC)OCC,106%
15,COc1cccc(NC(=O)NCCNc2nccc(-c3c(-c4ccc(F)cc4)nc4sccn34)n2)c1,92.2%
16,O=C(Nc1ccc(-n2cc(-c3ccncc3)c(-c3ccc(Cl)c(O)c3)n2)cc1)c1ccc(Cl)c(Cl)c1,-7.55% (active)
17,Cc1c(Cc2ccccc2)c(=O)oc2c(C)c(OCC(=O)n3nc(C#N)cc3N)ccc12,106%
18,O=C(O)c1ccc(-c2nn(-c3ccc(C(=O)O)cc3)cc2CNc2ccc(Br)cc2)cc1,103%
19,O=C(NC(=S)NNC(=S)NNc1ccccc1)c1ccccc1,59.3%
20,O=c1[nH]c2cc(O)ccc2n2cc3c(F)cccc3c12,24.7%
